The full list was thinned out, with hits kept by preference.
Pf Dd2 growth: inhibitors of Plasmodium falciparum Dd2 growth; P. falciparum Dd2 growth, SYBR Green, 72 h; actives 4.3% (n = 120,000); AID 1347417; Potency, µM (series often up to 28.9 µM), inactives show top-dose activity, negative = inhibition, hits mostly inhibitors; active means well fitted inhibition curve with a large enough effect;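 further: plate controls were DMSO vehicle for no effect and reference drug for full effect; nearly all actives have a fitted effect of over 65% in size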
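Infected erythrocytes (Dd2, 0.3% parasitemia, 2.5% hematocrit final) are added to compound in RPMI-1640/Albumax II medium, grown 72 h at 37C in low oxygen, then lysed with saponin/Triton-X containing SYBR Green and read by fluorescence.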
An asterisk follows results filed as active; i = inactive; [ ] = remark or other dose. Potency means the concentration at half of the fitted maximal effect.

SMILES | Pf Dd2 growth
CCc1nc(-c2c3n(c(=O)n(Cc4ccc(OC)c(F)c4)c2=O)CCCCC3)no1 | i
Cc1nc2ccc(Cl)cn2c1C(=O)N1CCC2(CCCN(C)C2=O)C1 (stereo not drawn) | -5%
CCOc1cccc2c1Oc1nc(-c3ccccc3)nc(SCC(=O)Nc3ccc(F)cc3)c1C2 | 7.9µM*
CC1(c2ccccc2)N(Cc2ccccc2F)C(=O)OC12CCN(C(=O)c1cnccn1)CC2 (stereo not drawn) | i
COc1ccc([C@H]2C[C@@H](O)[C@@H](O)[C@@H]2NCc2cccc(C#N)c2)cc1 | -11%[44.1 µM]
O=C(c1ccccn1)N1CCN(C(=O)c2nnn3c2COC(c2ccccc2)C3)CC1 (stereo not drawn) | i
O=C(Nc1nc(-c2ccccc2)ns1)c1ccc(Cl)cc1 | 11%
CSc1ccc(/C=C/c2nc3ccccc3n2S(=O)(=O)c2ccc(F)c(C)c2)cc1 | i
CC(C)(C)C(=O)N1CCC(c2nnc(Cn3cncn3)n2C2CC2)CC1 | 1%
Cc1c(F)cccc1NC(=O)N1CCCC1c1nncn1-c1ccccc1 (stereo not drawn) | 0%
O=C(CCS(=O)(=O)c1cc(Br)cc2c1N(C(=O)C1CC1)CC2)Nc1ccc(F)cc1 | 4µM*
COc1ccc(-c2nc3ccccc3o2)cc1NC(=O)COc1ccc(C(C)(C)C)cc1 | 7.9µM*
CN1C(=O)c2cccn2CC1CNC(=O)Nc1ccc2c(c1)OCCO2 (stereo not drawn) | -2%
c1cncc(C2=NOC3(CCN(CC4CCCCC4)CC3)C2)c1 | 22%
O=[S+]1([O-])NC2(CCN(Cc3ccncc3)C2)CNc2ccccc21 (stereo not drawn) | 5%
Cn1nccc1C(=O)N1CCC(N2C(=O)C(OCC3CC3)C23CCOCC3)CC1 (stereo not drawn) | 10%
CC(C)(C)OC(=O)N1CCC(c2c(C(=O)NC3CCCCC3)cnn2-c2cccc(Cl)c2)CC1 | 8.9µM*
CS(=O)(=O)N1CC(n2cc(C(=O)NCC3CC3)nn2)C1 | 7%
COc1cccc(OCc2nc(C(=O)N3CCC4(CC3)CNC(=O)O4)co2)c1 | 0%
CC(=O)N[C@H]1CC[C@]2(C)CCC([C@H](C)C(=O)NCc3ccc(F)cc3)[C@H](O)[C@H]2[C@@H]1C (stereo partly drawn) | i
O=C(Nc1ccc2c(c1)OCCO2)N1CCCC(Cc2noc(-c3ccncc3)n2)C1 (stereo not drawn) | i
O=C(NC1CCN(c2cc(-c3cccs3)[nH]n2)CC1)c1ccc(F)c(Cl)c1 | i
COc1ccc([C@H]2C[C@@H](O)[C@@H](O)[C@@H]2NCc2cnn(C)c2)cc1 | i
COc1ccc(Cl)cc1C(=O)N1CC(=O)N(c2ccccc2C#N)CC1C (stereo not drawn) | -9%
O=C(NC1CCCC1)c1ccc2c(c1)N(Cc1ccc(F)cc1)C(=O)c1ccccc1S2 | i
SMILES | Pf Dd2 growth
COCCN1C(=O)c2ccccc2C(C(=O)Nc2cc(Cl)ccc2OC)C12CCCC2 (stereo not drawn) | -20%
COCC(=O)NC1CCC12CCN(C(=O)Cc1cccnc1)CC2 (stereo not drawn) | -13%
COc1ccc2c(c1)OCC(C(=O)NCCNc1cc(C)ccn1)C2 (stereo not drawn) | -12%
Clc1cccc(CN2CC[C@H](c3nnc(-c4ccncc4)o3)C2)c1 | i
Cc1cc(Cn2cc3c4c(cccc42)[C@H](CC(C)C)N[C@H](C(=O)NCc2cncn2C)C3)no1 | 11µM*
COCCN1CCCCCC(O)c2cc(C(=O)NC3CCC3)ccc21 (stereo not drawn) | i
CCCC1c2nccn2CCCN1C(=O)c1cccn1C (stereo not drawn) | 29%
Cc1ccccc1Nc1c(-c2ccc(Cl)s2)nc2cccc(C)n12 | -19%
CC1Oc2ccc(NC(=O)c3c(F)cccc3F)cc2CN(Cc2ccccc2F)C1=O (stereo not drawn) | -7%
O=C(Cc1c(F)cccc1Cl)Nc1ccc2ncnc(N3CCCC3)c2c1 | -20%
CCOC(=O)CCNC(=O)N1CCCC(c2nc(-c3cnccn3)no2)CCNC(=O)CC1 (stereo not drawn) | -2%
CCN(CC)C(=O)N1C[C@@H](Oc2cccnc2)C[C@H]1C(=O)N1CCOCC1 | -25%
Cc1cc(NC(=O)N2CC=C(c3c[nH]c4ccccc34)CC2)ccc1Br | -3%
O=C1NC(=NC2CCCCC2)C2(CCN(Cc3ccccc3)CC2)N1c1cc(F)cc(F)c1 | 60%
O=C(Nc1ccc2c(N3CCCCC3)ncnc2c1)c1ccc(F)c(F)c1 | 2µM*
Cn1ccnc1CN1CCNc2cc(Nc3ccccc3)ncc2C1 | i
CCCN(CCC)CCNC(=O)C1CCN(c2nc3ccc(CC)cc3s2)CC1 | 7.1µM*
Cc1ccccc1Nc1cc2c(nc1-c1ccccc1)nc(C(=O)NCCN(C)C)n2C | 7.9µM*
O=C1OCCN1C1CCN(Cc2ccc(C(F)(F)F)cc2)CC1 | 1%
Cc1cc(C)cc(NC(=O)CN2C(=O)CSc3ccc(S(=O)(=O)N4CCCC4)cc32)c1 | -12%
CCCCOCc1cc(CN2CCN(c3cccc(Cl)c3)CC2)c(O)c2ncccc12 | 1µM*

Bioassay records: PubChem BioAssay, National Center for Advancing Translational Sciences (NCATS)
